# From PubChem BioAssay AID434970 (Sanford-Burnham Center for Chemical Genomics, 2010)
# The campaign covered roughly 11,000 compounds. About 310 (2.8%) were called active. The sample holds actives, similar compounds and a random draw of the others, so the mix is not that of the screen. Cut-off read from the data, not from the text of the source: active = activity change below about -85%; inactive = the rest.
# Tested on: intestinal alkaline phosphatase [Mus musculus]
# Assay: mouse intestinal phosphatase enzyme activation – biochemical, luminescence, single concentration, confirmation (AID 434970)
# Conditions: purified mouse IAP, CDP-Star luminescence, 30 min, at 10 µM; activation factor: measured here: IAP activation factor, stronger effect = higher value; activity change, negative = activation: stronger effect = lower value
Structure (SMILES),activation factor,"activity change, negative = activation"
Cc1cc(C)nc(SCc2nnc(SCC(=O)Nc3ccccc3C)n2Cc2ccco2)n1,0.974,2.65% (inactive)
COc1cccc(NC(=O)NC2CCN(Cc3nnnn3Cc3ccc4c(c3)OCO4)CC2)c1,1.58,-58.1% (inactive)
Cc1cc(C)cc(NC(=O)CCc2nc3ccccc3[nH]2)c1,1.04,-3.9% (inactive)
CCc1ccc(NC(=O)NC(C)c2ccc3c(c2)OCO3)cc1 (configuration not stated),2.66,-166% (active)
Cc1ccc(CNC(=O)COC(=O)c2c(C)noc2C)cc1,0.891,10.9% (inactive)
CCOC(=O)N1CCN(C(=O)Nc2ccc(Cl)cc2Cl)CC1,1.02,-1.6% (inactive)
Nc1ncnc2c1ncn2[C@@H]1O[C@H](CNC(=O)[C@@H](N)CO)[C@@H](O)[C@H]1O,0.992,0.75% (inactive)
CC[C@H](C)[C@@H](C(=O)NCCCCCCCCCCC(=O)N1CCN(C(=O)OC(C)(C)C)CC1)n1cc(CCCCCNC(=O)OC(C)(C)C)nn1,1.52,-51.8% (inactive)
Cc1ccc(C2=NN3C(C(=O)c4ccccc4)Oc4ccccc4C3C2)cc1 (configuration not stated),0.916,8.35% (inactive)
FC(F)Sc1ccc(NC(=S)NC2CCC(NC(=S)Nc3ccc(SC(F)F)cc3)CC2)cc1 (configuration not stated),2.35,-135% (active)
COc1ccc(NC(=O)Nc2ccc3c(c2)N(C)C(=O)CS3)cc1OC,1.48,-48.4% (inactive)
CCOc1ccc(NC(=O)CN(C)CC(=O)NC2CCCc3ccccc32)cc1OCC (configuration not stated),1.1,-9.8% (inactive)
C[C@@H]1CN([C@@H](C)CO)C(=O)Cc2cc(NC(=O)Nc3cccc4ccccc34)ccc2O[C@@H]1CN(C)Cc1ccc(C(F)(F)F)cc1,1.75,-75% (inactive)
O=C(NCCc1ccncc1)Nc1ccc(Cl)cc1,1.09,-8.6% (inactive)
CN1CCN(S(=O)(=O)c2ccc(SCCOc3ccccc3)nc2)CC1,0.96,4% (inactive)
O=C(NCCCn1ccnc1)Nc1cccc(Cl)c1,1.23,-23.4% (inactive)
O=S(=O)(N[C@H](CO)c1ccccc1)c1ccc(Br)cc1F,1.03,-2.75% (inactive)
N[C@@H](Cc1ccccc1)c1nnc2sc(SCc3ccccc3)nn12,0.972,2.75% (inactive)
COCCn1c(Sc2ccccc2)nc2c1c(=O)[nH]c(=O)n2C,1.07,-6.95% (inactive)
Cc1noc2ncnc(Sc3c(Cl)cccc3Cl)c12,0.906,9.4% (inactive)
O=C(Nc1cccc(-c2cccc(Cl)c2)c1)C1CCN(Cc2ccc(CO)o2)CC1,2.61,-161% (active)

Structure (SMILES),activation factor,"activity change, negative = activation"
CC(C)CCNC(=O)COc1ccc2c(c1)C(=O)CC(C)(C)O2,1,-0.15% (inactive)
O=C(Nc1ccccc1)Nc1ccc2c(c1)CCC2,1.95,-94.8% (active)
OC[C@@H]1[C@@H](c2ccc(F)cc2)C(c2ccccc2)=NN1c1ccccc1,1.73,-72.9% (inactive)
CCCc1c(NC(=O)Nc2ccc(F)cc2)cnn1-c1ccc(Cl)cc1,2.42,-142% (active)
COc1ccc(S(=O)(=O)Nc2cc(C(C)C)c(O)cc2C)cc1,0.996,0.45% (inactive)
CC(C)NC(=O)N(C)C[C@H]1Oc2ccc(NC(=O)Nc3ccc(C(F)(F)F)cc3)cc2C(=O)N([C@H](C)CO)C[C@@H]1C,1.96,-96.3% (inactive)
CCCCOc1ccc(-c2nnc(-c3ccncc3)o2)cc1,0.94,6.05% (inactive)
Cc1ccc(CNC(=S)NC2CCC(C(C)(C)C)CC2)cc1 (configuration not stated),2,-99.9% (active)
COc1ccc(NC(=O)Cc2ccccc2)cc1,0.897,10.3% (inactive)
CCOC(=O)c1c(N)sc(C(N)=O)c1C,1.01,-0.6% (inactive)
O=c1ccc(NS(=O)(=O)c2ccc(Cl)cc2)cn1Cc1ccc(Cl)c(Cl)c1,0.948,5.2% (inactive)
COc1cccc(NC(=O)Nc2cc(Cl)ccc2C)c1,1.41,-40.7% (inactive)
CC(=O)c1c(C)[nH]c(C(=O)N2CCN(c3cc(Cl)ccc3C)CC2)c1C,1.14,-13.5% (inactive)
O=C(NCCCCc1ccccc1)NC[C@@H]1CC[C@@H](Cc2ccc(-c3ccccc3)cc2)O1,4.44,-344% (active)
O=C(NCC1CCN(c2ccc(S(=O)(=O)N3CCOCC3)cc2)CC1)Nc1ccccc1,1.77,-77.3% (inactive)
Cc1ccc(-c2cc(-c3ccccc3)c3c(N)c(S(C)(=O)=O)sc3n2)cc1,0.966,3.45% (inactive)
COc1ccc(S(=O)(=O)NCCc2ccc(F)cc2)cc1,0.961,3.9% (inactive)
COCc1ccc(CN2CCC(C(=O)Nc3cccc(-c4cccc(Cl)c4)c3)CC2)o1,4.36,-336% (active)
Cc1cc(NC(=O)CCC(=O)N(Cc2ccco2)C(C)(C)C(=O)NC2CCCCC2)no1,1.05,-5.25% (inactive)
Cc1ccc(S(=O)(=O)Nc2ccc(O)c(Sc3ncn[nH]3)c2)cc1,0.349,65.1% (inactive)
